The values that follow come from PubChem BioAssay.

Structures are written as SMILES. Results filed as inconclusive are left out. The source made the active and inactive calls.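 Rule for the calls, unless noted: active = binding below the plate cutoff, the plate median minus 3 SD, with a reading above zero; inconclusive = below the plate cutoff but reading exactly zero; inactive = the rest.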

Experiment [1] can be described thus: yeast TOR pathway RPL19A-GFP modulators, primary screen, cell-based, S. cerevisiae, multiplex flow cytometry (AID 1862; in the data active = percent of DMSO control GFP below about 86%;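 note: lower values mimic rapamycin by blocking the RPL19A rise seen in DMSO cells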). The conditions noted are these: S. cerevisiae RPL19A-GFP strain, flow cytometry fluorescence, 3 h; at 10 µM; stronger effect = lower value.
Experiment [2] can be described thus: modulators of MEP2-GFP levels in yeast, primary screen, S. cerevisiae, multiplex flow cytometry (AID 1867;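 active = GFP response, as percent of the DMSO control, above the screen-wide mean plus 3 SD, about 139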;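 note: median GFP channel fluorescence of barcode-gated MEP2-GFP cells measured by flow cytometry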). The conditions noted are these: S. cerevisiae MEP2-GFP strain, 3 h, at 10 µM, stronger effect = higher value, 100% means same as DMSO wells.
Experiment [3] in a line: modulators of CIT2-GFP expression in yeast, primary screen, S. cerevisiae, GFP fusion, multiplex flow cytometry (AID 1870;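 active = percent response above a set limit, the screen-wide mean plus 3 SD, cut at about 130% in these data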;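 note: barcoded CIT2-GFP strain pooled with four other GFP strains with rapamycin as positive control; median GFP fluorescence per well over plate mean of DMSO wells so 100% = DMSO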). The conditions noted are these: 3 h, at 10 µM, stronger effect = higher value. On the technique in general: Flow cytometry measures light scatter and fluorescence of single cells or particles in a stream.
Experiment [4] in a line: modulators of LAP4-GFP expression in yeast, primary screen, S. cerevisiae, multiplex flow cytometry (AID 1873;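 active = GFP signal, as percent of the solvent control, above the screen mean plus 3 SD, about 149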). Conditions: 3 h, at 10 µM, stronger effect = higher value.
A short description of experiment [5]: modulators of AGP1-GFP expression in yeast TOR pathway, primary screen, cell-based, multiplex flow cytometry, S. cerevisiae (AID 1887;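 active = GFP signal above the screen-wide mean plus 3 SD, that is over about 124.5% of the solvent control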;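 note: AGP1-GFP fusion strain of S. cerevisiae within a five-strain barcoded multiplex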). Conditions: 3 h, at 10 µM, stronger effect = higher value.
The nature of experiment [6]: inhibitors of CD8+ T cell-vesicle binding, pilot screen, LFA-1/ICAM-1 modulator project, MLPCN validation set, flow cytometry (AID 2523;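 active = response below a set limit, under 55% cells CD8-positive and vesicle-bound, and CD8 cells' 90th-percentile brightness under 279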;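 for vesicle binding response: mean PE anti-B7-1 fluorescence of CD8+ cells relative to row control; 100% = QL9-loaded vesicles with DMSO vehicle in the same plate row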). The conditions noted are these: 2C mouse CD8+ T cells, at 7 µM, stronger effect = lower value; double positive events: measured here: CD8+/vesicle+ event percentage.
Experiment [7] deals with Integrin beta-1 (Homo sapiens) + Integrin alpha-4 (Homo sapiens) (UniProt P13612+P05556). The experiment is described as follows: inhibition of HUTS-21 binding to VLA-4, pilot screen, VLA-4 allosteric modulator project, U937 cells, HUTS-21 mAb, flow cytometry, validation set (AID 2674;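 active = inhibition above 50%, about 3 SD of the validation set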;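 note: antibody binding induced by the VLA-4 ligand LDV present at three times its Kd; 0% = LDV ligand with antibody and no compound and 100% = antibody without LDV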). The conditions noted are these: HUTS-21 LIBS mAb binding, at 6.7 µM, stronger effect = higher value, binding induced by LDV ligand.
Integrin beta-1 (Homo sapiens) + Integrin alpha-4 (Homo sapiens), sequence (P05556 whole entry, looked up): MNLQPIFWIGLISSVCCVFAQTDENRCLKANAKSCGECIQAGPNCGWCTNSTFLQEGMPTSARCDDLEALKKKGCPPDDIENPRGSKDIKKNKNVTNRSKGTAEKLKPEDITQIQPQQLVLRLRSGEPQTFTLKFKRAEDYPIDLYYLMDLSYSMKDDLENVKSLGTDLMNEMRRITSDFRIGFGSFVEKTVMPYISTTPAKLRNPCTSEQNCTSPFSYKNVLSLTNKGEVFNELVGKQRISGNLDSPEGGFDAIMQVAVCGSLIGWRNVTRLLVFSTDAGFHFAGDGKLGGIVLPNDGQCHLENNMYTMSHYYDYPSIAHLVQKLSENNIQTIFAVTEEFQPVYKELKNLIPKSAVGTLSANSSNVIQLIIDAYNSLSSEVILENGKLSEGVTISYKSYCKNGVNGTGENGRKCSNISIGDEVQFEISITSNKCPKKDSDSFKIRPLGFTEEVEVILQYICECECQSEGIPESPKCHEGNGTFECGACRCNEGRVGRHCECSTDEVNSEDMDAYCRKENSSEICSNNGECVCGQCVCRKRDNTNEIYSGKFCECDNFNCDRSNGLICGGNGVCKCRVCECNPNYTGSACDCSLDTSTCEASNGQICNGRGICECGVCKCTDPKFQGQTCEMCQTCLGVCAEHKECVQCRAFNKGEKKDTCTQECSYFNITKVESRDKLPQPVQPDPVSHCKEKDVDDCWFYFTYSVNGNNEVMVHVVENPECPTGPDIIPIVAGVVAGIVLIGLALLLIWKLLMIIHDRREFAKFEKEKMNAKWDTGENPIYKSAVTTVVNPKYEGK
Integrin beta-1 (Homo sapiens) + Integrin alpha-4 (Homo sapiens), sequence (P13612 whole entry, looked up): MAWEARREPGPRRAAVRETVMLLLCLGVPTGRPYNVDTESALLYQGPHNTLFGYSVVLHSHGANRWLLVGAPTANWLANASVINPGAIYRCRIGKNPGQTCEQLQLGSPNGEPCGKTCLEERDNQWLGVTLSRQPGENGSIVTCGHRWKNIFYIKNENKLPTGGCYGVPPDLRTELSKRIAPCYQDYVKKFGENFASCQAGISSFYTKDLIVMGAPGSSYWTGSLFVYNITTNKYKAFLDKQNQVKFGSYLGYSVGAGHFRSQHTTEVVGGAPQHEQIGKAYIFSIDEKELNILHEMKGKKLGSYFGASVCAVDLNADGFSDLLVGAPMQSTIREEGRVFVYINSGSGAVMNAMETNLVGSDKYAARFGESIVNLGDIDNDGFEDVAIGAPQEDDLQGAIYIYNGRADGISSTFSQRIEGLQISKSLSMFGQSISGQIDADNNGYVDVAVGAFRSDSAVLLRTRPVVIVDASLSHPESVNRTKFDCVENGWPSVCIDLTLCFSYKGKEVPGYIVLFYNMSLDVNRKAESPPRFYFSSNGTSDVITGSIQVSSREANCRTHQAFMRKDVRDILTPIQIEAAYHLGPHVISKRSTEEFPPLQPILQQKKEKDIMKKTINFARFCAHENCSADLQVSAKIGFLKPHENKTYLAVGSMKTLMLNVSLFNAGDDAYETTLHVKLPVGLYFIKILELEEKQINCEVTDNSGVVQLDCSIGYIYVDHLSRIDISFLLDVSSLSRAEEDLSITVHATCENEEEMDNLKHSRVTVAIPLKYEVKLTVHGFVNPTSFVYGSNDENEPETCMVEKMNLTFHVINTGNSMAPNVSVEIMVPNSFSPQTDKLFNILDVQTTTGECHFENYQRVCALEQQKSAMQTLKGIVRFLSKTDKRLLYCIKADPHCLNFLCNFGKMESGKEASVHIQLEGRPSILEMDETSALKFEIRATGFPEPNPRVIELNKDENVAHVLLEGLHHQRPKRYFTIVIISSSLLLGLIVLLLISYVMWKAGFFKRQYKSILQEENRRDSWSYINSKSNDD

Experiment [8] is described as follows: superoxide lowering in aged yeast cells, pilot screen, validation compound set (AID 2706;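 active = superoxide response below 65% of plate, a cut near 3 SD across the whole screen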;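 note: yeast exposed to compound for one week at 30 degrees C before staining; 100% = mean of all compound wells on the same plate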). Conditions: S. cerevisiae aging, superoxide DHE fluorescence; at 10 µM; stronger effect = lower value.
Experiment [9] deals with Beta-adrenergic receptor kinase 1 (Homo sapiens) (UniProt P25098). In words: GRK2 binders displacing RNA aptamer, biochemical, validation, human GRK2, bead flow cytometry (AID 488806;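 active = aptamer binding inhibition above 30%, about 3 SD of noise from non-fluorescent compounds; inactive = inhibition at or below 30%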). Conditions: bead-bound GRK2, FAM-aptamer displacement, at 10 µM, stronger effect = higher value.
Beta-adrenergic receptor kinase 1 (Homo sapiens), sequence (P25098 whole entry, looked up): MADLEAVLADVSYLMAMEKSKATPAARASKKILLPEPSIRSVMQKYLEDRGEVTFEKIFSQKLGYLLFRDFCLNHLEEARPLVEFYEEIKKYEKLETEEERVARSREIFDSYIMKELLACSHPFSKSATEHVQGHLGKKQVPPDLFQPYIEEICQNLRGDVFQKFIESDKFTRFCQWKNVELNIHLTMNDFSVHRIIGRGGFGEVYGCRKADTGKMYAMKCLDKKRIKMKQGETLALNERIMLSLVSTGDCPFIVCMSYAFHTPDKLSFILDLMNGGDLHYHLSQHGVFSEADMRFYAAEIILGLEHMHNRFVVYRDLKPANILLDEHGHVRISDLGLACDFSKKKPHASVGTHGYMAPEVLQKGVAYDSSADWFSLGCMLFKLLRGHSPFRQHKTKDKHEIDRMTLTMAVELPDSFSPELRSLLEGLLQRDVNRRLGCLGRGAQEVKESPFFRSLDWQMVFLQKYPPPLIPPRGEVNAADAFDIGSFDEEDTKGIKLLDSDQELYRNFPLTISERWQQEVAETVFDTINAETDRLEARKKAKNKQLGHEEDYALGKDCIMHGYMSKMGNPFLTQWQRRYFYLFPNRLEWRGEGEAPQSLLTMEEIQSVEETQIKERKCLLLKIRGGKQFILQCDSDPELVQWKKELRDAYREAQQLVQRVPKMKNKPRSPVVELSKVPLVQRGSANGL
For experiment [10], the target named is Beta-2 adrenergic receptor (Homo sapiens) (UniProt P07550). In words: beta2AR agonists driving receptor internalization, pilot screen, cell-based, FAP fluorogen, flow cytometry, validation set (AID 504459;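 active = percent response above 42, roughly 3 SD of non-fluorescent test compounds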;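 note: agonist-driven loss of surface beta2AR via internalization measured by FAP dye flow cytometry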). The conditions noted are these: Am2.2-beta2AR cells, FAP surface receptor flow cytometry; at 10 µM; stronger effect = higher value.
Beta-2 adrenergic receptor (Homo sapiens), sequence (P07550 whole entry, looked up): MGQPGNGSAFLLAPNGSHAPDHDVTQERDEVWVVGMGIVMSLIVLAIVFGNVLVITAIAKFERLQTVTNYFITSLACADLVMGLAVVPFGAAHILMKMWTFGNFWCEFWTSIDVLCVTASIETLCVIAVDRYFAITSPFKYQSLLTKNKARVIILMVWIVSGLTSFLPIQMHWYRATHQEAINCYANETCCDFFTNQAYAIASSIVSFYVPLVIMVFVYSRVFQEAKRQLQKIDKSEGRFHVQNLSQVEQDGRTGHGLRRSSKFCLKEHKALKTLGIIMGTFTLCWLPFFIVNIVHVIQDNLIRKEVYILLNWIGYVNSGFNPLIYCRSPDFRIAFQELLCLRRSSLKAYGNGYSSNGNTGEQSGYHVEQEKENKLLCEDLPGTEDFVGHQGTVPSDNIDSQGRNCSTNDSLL
In experiment [11] the target is AP-2 complex subunit beta (Homo sapiens) (UniProt P63010). In words: inhibitors of arrestin peptide binding to AP2, pilot screen, biochemical, validation set, GST-AP2 beads, flow cytometry (AID 504541;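 active = inhibition above 54%, about 3 SD of non-fluorescent compounds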;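 note: AP2 carries R879A mutation and is captured from E. coli lysate; bead-bound FITC arrestin peptide fluorescence measuring arrestin peptide binding to AP2; 0% = DMSO wells and 100% = excess unlabeled arrestin peptide control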). The conditions noted are these: FITC arrestin peptide, at 10 µM, stronger effect = higher value, AP2 beta2 appendage fragment, R879A mutant.
AP-2 complex subunit beta (Homo sapiens), sequence (P63010 whole entry, looked up, the tested form may be a part, one chain of several): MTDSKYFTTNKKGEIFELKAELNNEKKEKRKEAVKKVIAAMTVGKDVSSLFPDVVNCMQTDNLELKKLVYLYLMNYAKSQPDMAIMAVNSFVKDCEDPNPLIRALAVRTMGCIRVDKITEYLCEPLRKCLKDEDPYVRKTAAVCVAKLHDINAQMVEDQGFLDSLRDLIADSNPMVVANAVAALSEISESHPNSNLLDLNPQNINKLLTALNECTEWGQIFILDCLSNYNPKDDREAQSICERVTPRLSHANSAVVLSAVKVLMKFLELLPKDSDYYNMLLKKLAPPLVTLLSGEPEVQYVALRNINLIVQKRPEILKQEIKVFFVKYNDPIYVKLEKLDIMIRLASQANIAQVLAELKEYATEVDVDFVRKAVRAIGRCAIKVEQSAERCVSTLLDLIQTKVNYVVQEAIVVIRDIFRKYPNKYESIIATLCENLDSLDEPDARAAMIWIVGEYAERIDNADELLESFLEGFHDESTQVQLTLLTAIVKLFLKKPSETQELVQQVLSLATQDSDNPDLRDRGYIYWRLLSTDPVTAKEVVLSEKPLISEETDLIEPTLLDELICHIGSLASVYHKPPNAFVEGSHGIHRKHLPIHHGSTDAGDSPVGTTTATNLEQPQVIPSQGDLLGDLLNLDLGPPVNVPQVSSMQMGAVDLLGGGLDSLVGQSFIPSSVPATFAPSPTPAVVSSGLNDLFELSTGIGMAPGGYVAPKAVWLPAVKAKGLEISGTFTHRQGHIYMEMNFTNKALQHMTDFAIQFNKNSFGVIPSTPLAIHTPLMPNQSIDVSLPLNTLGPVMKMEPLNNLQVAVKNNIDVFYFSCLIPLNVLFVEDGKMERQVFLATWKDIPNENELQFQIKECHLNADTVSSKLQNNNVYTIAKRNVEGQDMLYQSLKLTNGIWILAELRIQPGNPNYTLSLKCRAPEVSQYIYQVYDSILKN
Experiment [12] is described as follows: yeast V-ATPase proton transport modulators, S. cerevisiae, pHLuorin, HTS validation (AID 504600; in the data active = response above about 15%;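 note: plate controls were DMSO for no effect and reference compound for full effect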). Conditions: S. cerevisiae pHLuorin cytosolic pH, at 10 µM, stronger effect = higher value.
The subject of experiment [13] is anti-desmoglein-3 scFv antibody binding to human DSG3. In words: inhibitors of anti-DSG3 scFv binding to DSG3, pilot screen, biochemical, validation compound set, bead-based, flow cytometry (AID 588368).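 Note: signal is the median channel fluorescence of bead-bound GFP antibody.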 Conditions: Protein G beads, DSG3-Fc, scFv-GFP binding, at 10 µM, stronger effect = lower value.
Experiment [14] can be described thus: inhibitors of fungal efflux pumps CDR1, CDR2, MDR1, pilot screen, validation compound set, multiplex, phenotypic (AID 588506;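 active = efflux inhibition above 0.42, the validation set average plus 4 SD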;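 note: Nile Red retained in cells so higher fluorescence means more efflux inhibition; 0 = negative control wells and 1 = enniatin B 25 µM full block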). Conditions: S. cerevisiae pump-expressing triplex, Nile Red efflux flow cytometry; at 10 µM; stronger effect = higher value; the pumps come from Candida albicans.
For experiment [15], the target named is ATP-binding cassette sub-family B member 6 (Homo sapiens) (UniProt Q9NP58). In words: ABCB6 transporter inhibitors, pilot screen, K562-ABCB6 cells, flow cytometry, validation set (AID 588550;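 active = inhibition above the screen-wide mean plus 3 SD, about 51%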;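 note: 0% = DMSO wells and 100% = benzethonium chloride 70 µM positive control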). Conditions: K562-ABCB6 porphyrin accumulation, 1 h, at 10 µM, stronger effect = higher value.
ATP-binding cassette sub-family B member 6 (Homo sapiens), sequence (Q9NP58 whole entry, looked up): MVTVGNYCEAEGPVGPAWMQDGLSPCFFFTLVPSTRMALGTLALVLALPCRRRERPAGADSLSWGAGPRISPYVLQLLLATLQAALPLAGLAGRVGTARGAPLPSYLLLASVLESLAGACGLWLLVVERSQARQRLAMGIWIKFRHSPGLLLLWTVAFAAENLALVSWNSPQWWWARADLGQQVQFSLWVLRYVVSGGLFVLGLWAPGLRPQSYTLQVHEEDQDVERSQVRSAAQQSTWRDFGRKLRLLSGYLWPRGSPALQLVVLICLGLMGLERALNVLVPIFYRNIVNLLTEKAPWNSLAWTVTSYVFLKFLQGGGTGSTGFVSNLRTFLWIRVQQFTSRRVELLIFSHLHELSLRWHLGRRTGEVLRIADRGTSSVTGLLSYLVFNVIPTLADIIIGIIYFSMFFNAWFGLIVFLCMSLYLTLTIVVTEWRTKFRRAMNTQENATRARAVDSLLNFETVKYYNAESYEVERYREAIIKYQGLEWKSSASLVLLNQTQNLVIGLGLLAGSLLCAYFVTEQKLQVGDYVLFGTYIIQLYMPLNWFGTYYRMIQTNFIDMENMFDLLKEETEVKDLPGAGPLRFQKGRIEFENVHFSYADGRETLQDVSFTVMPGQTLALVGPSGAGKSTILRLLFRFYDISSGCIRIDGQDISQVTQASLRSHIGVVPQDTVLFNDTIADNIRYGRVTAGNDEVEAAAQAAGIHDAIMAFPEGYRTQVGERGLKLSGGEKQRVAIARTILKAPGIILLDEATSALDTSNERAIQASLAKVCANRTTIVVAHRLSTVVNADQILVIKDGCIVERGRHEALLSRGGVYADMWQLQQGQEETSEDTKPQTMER
Experiment [16] can be described thus: promoters of myeloid differentiation in arrested cells, primary screen, cell-based, GFP/MAC1 double positive, flow cytometry, validation set (AID 588685;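 active = differentiation response of at least 50%, scaled between solvent and reference control, from cells with both markers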;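 note: compound exposure lasts four days before antibody staining and flow analysis; 0% = DMSO wells and 100% = 5 µM fulvestrant positive control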). Conditions: ER-HoxA9 marrow cells, stronger effect = higher value, normalized: vehicle 0, fulvestrant 100.

As for `NC(=O)N1c2ccccc2CC(=O)c2ccccc21`, the percent of DMSO control GFP in experiment [1] was 103% (inactive). Moreover, the GFP response vs DMSO in experiment [2] is 102% (inactive); in [4], 92.6% (inactive). The percent response of DMSO control in [3] was 102% (inactive). Also, the GFP response, % of DMSO in experiment [5] was 102% (inactive). The molecule also had a double positive events in [6] of 64.1%. In addition, the vesicle binding response in experiment [6] was 200% (inactive). Besides, the inhibition (as a rule, the drop in the measured response relative to a control, in per cent) is 6.95% (inactive) in experiment [7], -3.95% (inactive) in [11] and 2% (inactive) in experiment [15]. In addition, the superoxide response (% of plate) in experiment [8] was 106% (inactive). Besides, the aptamer binding inhibition in experiment [9] was 2% (inactive). Also, the response in experiment [10] is 0.79% (inactive); in [12], -2.65% (inactive). For the same molecule, the binding (% of control) in [13] is 97.3% (inactive). Further, in [14], the efflux inhibition (fraction of control) is -0.14 (inactive). The differentiation response in experiment [16] was -6.03% (inactive).
Consider `Cc1ccc(S(=O)(=O)n2ccnc2)cc1C`, for which the percent of DMSO control GFP in experiment [1] is 98.4% (inactive). For the same molecule, the values for the GFP response vs DMSO in [2] and in experiment [4] were 112% (inactive) and 108% (inactive), respectively. The percent response of DMSO control in experiment [3] was 99.6% (inactive). Further, the GFP response, % of DMSO in [5] was 121% (inactive). Besides, the double positive events in experiment [6] worked out at 60.3%. Moreover, the vesicle binding response in [6] is 160% (inactive). The inhibition in experiment [7] was 6.55% (inactive); in [11] it was -13.3% (inactive); in [15], 3% (inactive). For the same molecule, in experiment [8], the superoxide response (% of plate) is 95.2% (inactive). For the same molecule, the aptamer binding inhibition in experiment [9] is 1% (inactive). Besides, the response was -20.5% (inactive) in [10] and 1.99% (inactive) in [12]. Moreover, the binding (% of control) in experiment [13] was 102% (inactive). For the same molecule, in experiment [14], the efflux inhibition (fraction of control) was -0.09 (inactive). Besides, in experiment [16], the differentiation response is -2.03% (inactive).
As to `Cc1[nH]c2ccccc2c1/C=C/c1nc2ccccc2c(=O)n1CCO`, in experiment [1], the percent of DMSO control GFP is 102% (inactive). Moreover, the GFP response vs DMSO is 106% (inactive) in experiment [2] and 110% (inactive) in experiment [4]. Besides, the percent response of DMSO control in experiment [3] is 97.7% (inactive). Also, the GFP response, % of DMSO in experiment [5] is 100% (inactive). The same molecule displayed a double positive events in [6] of 59%. The vesicle binding response in experiment [6] is 200% (inactive). For the same molecule, the inhibition was -15.4% (inactive) in experiment [7], 12.7% (inactive) in experiment [11] and 4% (inactive) in [15]. Also, the superoxide response (% of plate) in experiment [8] was 89.8% (inactive). Also, in [9], the aptamer binding inhibition was 7% (inactive). Besides, the response in [10] is 20.6% (inactive); in experiment [12] it was -3.06% (inactive). Further, the binding (% of control) in experiment [13] was 106% (inactive). The efflux inhibition (fraction of control) in experiment [14] was 0.33 (inactive). The differentiation response in [16] is 0.8% (inactive).
In the case of `Nc1nc(SCc2ccc([N+](=O)[O-])cc2)c2ncn(C3OC(CO)C(O)C3O)c2n1` (stereo not given), the percent of DMSO control GFP in [1] is 108% (inactive). For the same molecule, the GFP response vs DMSO is 99.7% (inactive) in experiment [2] and 100% (inactive) in experiment [4]. For the same molecule, the percent response of DMSO control in [3] is 106% (inactive). Moreover, the GFP response, % of DMSO in experiment [5] is 107% (inactive). Moreover, the double positive events in experiment [6] was found to be 63.2%. Moreover, in experiment [6], the vesicle binding response was 169% (inactive). The results for the inhibition in experiment [7], in [11] and in experiment [15] were 8.29% (inactive), 14.6% (inactive) and 2% (inactive), respectively. Further, the superoxide response (% of plate) in experiment [8] is 105% (inactive). The aptamer binding inhibition in experiment [9] is 0% (inactive). The response in experiment [10] is -15.6% (inactive); in experiment [12], 0.04% (inactive). The binding (% of control) in experiment [13] was 98.1% (inactive). Moreover, the efflux inhibition (fraction of control) in experiment [14] was -0.07 (inactive). In addition, in experiment [16], the differentiation response is -7.5% (inactive).
As to `Fc1ccc(-n2cc(CNCCc3ccccn3)c(-c3ccccc3Cl)n2)cc1`, the percent of DMSO control GFP in [1] is 106% (inactive). Further, the GFP response vs DMSO in [2] is 102% (inactive); in experiment [4], 106% (inactive). Besides, the percent response of DMSO control in [3] was 97.7% (inactive). Further, the GFP response, % of DMSO in experiment [5] was 107% (inactive). The same molecule came in with a double positive events in experiment [6] of 63.8%. The vesicle binding response in [6] is 91.8% (inactive). In addition, the values for the inhibition in experiment [7], in experiment [11] and in experiment [15] were 15.9% (inactive), 1.4% (inactive) and -2% (inactive), respectively. Besides, in experiment [8], the superoxide response (% of plate) was 98.4% (inactive). The aptamer binding inhibition in [9] is -3% (inactive). The response in experiment [10] was -23.3% (inactive); in [12] it was -7.11% (inactive). Moreover, the binding (% of control) in experiment [13] is 110% (inactive). The efflux inhibition (fraction of control) in experiment [14] was -0.17 (inactive). Moreover, the differentiation response in [16] was -7.94% (inactive).
